The term Inhibition denotes the drop in the measured response relative to a control, in per cent.

One assay concerns Staphylococcus aureus. In words: Antibacterial activity against Staphylococcus aureus MRSA ATCC 43300 (CO-ADD:GP_020); MIC in CAMBH media using NBS plates, by Resazurin F(560/590). The class given is functional. Conditions: Concentration 20 uM, ASSAY_TEST Inhibition of Bacterial Growth, detection method Resazurin, Fluorescence (ex560/em590), MEDIA CAMHB, plate type 384well, CORNING #3640, time 18 hr. (Resazurin is reduced to fluorescent resorufin, in cell work by metabolically active cells.)

In the next assay the test system is Acinetobacter baumannii. In words: Antibacterial activity against Acinetobacter baumannii ATCC 19606 (CO-ADD:GN_034); MIC in CAMBH media using NBS plates, by Resazurin F(560/590). The assay is classed as functional. To be noted: Concentration 20 uM, ASSAY_TEST Inhibition of Bacterial Growth, detection method Resazurin, Fluorescence (ex560/em590), MEDIA CAMHB, plate type 384well, CORNING #3640, time 18 hr.

The subject of the next assay is Escherichia coli. In words: Antibacterial activity against Escherichia coli ATCC 25922 (CO-ADD:GN_001); MIC in CAMBH media using NBS plates, by Resazurin F(560/590). Conditions: Concentration 20 uM, ASSAY_TEST Inhibition of Bacterial Growth, detection method Resazurin, Fluorescence (ex560/em590), MEDIA CAMHB, plate type 384well, CORNING #3640, time 18 hr. The assay is classed as functional.

Another assay concerns Klebsiella pneumoniae. To be noted: Concentration 20 uM; ASSAY_TEST Inhibition of Bacterial Growth; detection method Absorption (OD600); MEDIA CAMHB; plate type 384well; NBS; CORNING #3640; time 18 hr.
Another assay relates to Candida albicans. Conditions: 20 µM.
The subject of the next assay is Cryptococcus neoformans. Conditions: Concentration 20 uM; ASSAY_TEST Inhibition of Fungal Growth; detection method Resazurin; Absorption (OD600-OD570); plate type 384well; NBS; CORNING #3640.

For part of these data: Results with a measured potency or affinity are listed apart.

As for `CN(C(=O)c1ccncc1)c1ccccc1`, the Inhibition with Staphylococcus aureus is 38.14%; in the assay with Acinetobacter baumannii it was 13.73%; with Escherichia coli, 16.42%; in the assay with Klebsiella pneumoniae it was 7.45%; with Candida albicans, 4.18%; in the assay with Cryptococcus neoformans, 6.4%.

As to `COC(=O)c1cncc(C)c1`, the Inhibition in the assay with Staphylococcus aureus was 18.5%; in the assay with Acinetobacter baumannii, -13.2%; with Escherichia coli it was 14.23%; in the assay with Klebsiella pneumoniae it was 15.45%; in the assay with Candida albicans it was 0.39%; with Cryptococcus neoformans it was -1.27%.

As to `O=C1NC(=O)N2CCSC2(Cc2ccccc2)N1` (configuration not stated), the Inhibition with Staphylococcus aureus is 11.67%; in the assay on Acinetobacter baumannii, 11.67%; in the assay with Escherichia coli, -4.61%; with Klebsiella pneumoniae it was 17.33%; with Candida albicans it was 4.4%; with Cryptococcus neoformans, -2.7%.

With `NC(=O)NC(=O)c1nccnc1C(=O)O`, the Inhibition is 4.42% in the assay with Staphylococcus aureus; -16.67% in the assay on Acinetobacter baumannii; 10.6% with Escherichia coli; 1.89% in the assay on Klebsiella pneumoniae; 0.76% in the assay with Candida albicans; -7.91% in the assay on Cryptococcus neoformans.

Regarding `Oc1ccc(Cc2ccccc2Cl)c(O)c1`, the Inhibition in the assay with Staphylococcus aureus is 14.48%; with Acinetobacter baumannii it was -16.11%; in the assay on Escherichia coli, 10.23%; in the assay on Klebsiella pneumoniae, 8.44%; in the assay on Candida albicans it was -1.58%; with Cryptococcus neoformans, -12.35%.

Turning to `c1ccc2[nH]c(CCCCCc3nc4ccccc4[nH]3)nc2c1`, the Inhibition with Staphylococcus aureus was 5.94%; in the assay on Acinetobacter baumannii, 0.02%; in the assay with Escherichia coli, -19.74%; in the assay with Klebsiella pneumoniae it was 9.39%; in the assay on Candida albicans, 4.8%; in the assay on Cryptococcus neoformans, 17.08%.

Regarding `O=C(O)c1ccc(N2CCCCC2)cc1O`, the Inhibition in the assay on Staphylococcus aureus was 7.99%; in the assay on Acinetobacter baumannii, -7.54%; with Escherichia coli, 7.11%; with Klebsiella pneumoniae it was 12.65%; in the assay with Candida albicans, 8.64%; in the assay on Cryptococcus neoformans it was -11.23%.

Consider `O=C(C(=O)c1cccnc1)c1cccnc1`, for which the Inhibition was 7.87% in the assay with Staphylococcus aureus; -9.17% in the assay with Acinetobacter baumannii; 12.61% in the assay on Escherichia coli; 6.86% with Klebsiella pneumoniae; -0.57% with Candida albicans; -3.14% in the assay on Cryptococcus neoformans.

Take `COc1ccc(C2=NC(=O)NC2c2ccc(OC)cc2)cc1` (configuration not stated): the Inhibition in the assay with Staphylococcus aureus is 6.62%; in the assay with Acinetobacter baumannii, 10.45%; in the assay with Escherichia coli, -0.66%; in the assay with Klebsiella pneumoniae, 17.66%; in the assay on Candida albicans it was 6.15%; in the assay on Cryptococcus neoformans, -4.19%.

On to `N#C/C(=C\c1ccc[nH]1)C(=O)c1ccccc1`, for which the Inhibition with Staphylococcus aureus was 9.96%; in the assay on Acinetobacter baumannii, 7.21%; with Escherichia coli it was 0.79%; with Klebsiella pneumoniae it was 8.89%; with Candida albicans, 10.3%; in the assay on Cryptococcus neoformans it was -7.32%.

For the compound `N#Cc1cnn2ccn(C3OC(CO)C(O)C3O)c12` (configuration not stated), the Inhibition in the assay with Staphylococcus aureus is 2.98%; in the assay on Acinetobacter baumannii, -3.63%; with Escherichia coli, 8.76%; in the assay with Klebsiella pneumoniae it was 13.94%; in the assay on Candida albicans it was 4.75%; with Cryptococcus neoformans, -11.71%.

With `O=C(Nc1ccc(NC(=O)c2ccncc2)cc1)c1ccncc1`, the Inhibition with Staphylococcus aureus was 23.04%; in the assay with Acinetobacter baumannii, -1.2%; with Escherichia coli it was 8.24%; in the assay with Klebsiella pneumoniae, 15.75%; in the assay with Candida albicans, 1.6%; in the assay with Cryptococcus neoformans it was -0.9%.

As for `CSc1cccc(NC(=O)Nc2ccccc2C(N)=O)c1`, the Inhibition in the assay with Staphylococcus aureus is 1.7%; in the assay with Acinetobacter baumannii, 10.06%; with Escherichia coli it was 13.89%; with Klebsiella pneumoniae it was 12.71%; in the assay on Candida albicans, -0.32%; in the assay with Cryptococcus neoformans, -13.91%.

Regarding `CCOc1nc(OCC)c2cnn(C)c2n1`, the Inhibition in the assay on Staphylococcus aureus was 17.13%; in the assay on Acinetobacter baumannii, -11.25%; in the assay on Escherichia coli, 5.79%; in the assay with Klebsiella pneumoniae, 6.34%; with Candida albicans, 3.82%; in the assay on Cryptococcus neoformans, -3.08%.

Turning to `Cc1nc2ccnn2c(O)c1CCc1ccccc1`, the Inhibition with Staphylococcus aureus is 8.7%; with Acinetobacter baumannii it was -8.36%; with Escherichia coli, 1.1%; in the assay on Klebsiella pneumoniae, 10.44%; in the assay on Candida albicans, 5.45%; in the assay with Cryptococcus neoformans, -6.6%.

For the compound `CCC(CNc1cc(OC)cc2cccnc12)NC1CCCCC1` (configuration not stated), the Inhibition with Staphylococcus aureus is 4.02%; with Acinetobacter baumannii it was 11.06%; in the assay with Escherichia coli it was 4.95%; with Klebsiella pneumoniae, 14.97%; in the assay on Candida albicans, -0.36%; with Cryptococcus neoformans it was -7.8%.

For the compound `Nc1ccc2c(c1)N=[N+]([O-])c1cc(N)ccc1C2`, the Inhibition in the assay on Staphylococcus aureus was 12.24%; with Acinetobacter baumannii, -9.52%; in the assay on Escherichia coli, 10.77%; with Klebsiella pneumoniae, 23.9%; in the assay with Candida albicans, -4.33%; with Cryptococcus neoformans, -8.98%.

As for `O=C(O)c1cc2cc(OCc3ccccc3)ccc2[nH]1`, the Inhibition in the assay on Staphylococcus aureus is 6.76%; in the assay on Acinetobacter baumannii it was 10.19%; with Escherichia coli, 8.06%; with Klebsiella pneumoniae it was 12.38%; in the assay with Candida albicans it was 9.61%; in the assay on Cryptococcus neoformans it was -8.34%.

`COc1ccc(/C=C2/CCOC2=O)cc1`: the Inhibition was -2.28% in the assay on Staphylococcus aureus; -9.37% in the assay with Acinetobacter baumannii; 12.04% in the assay with Escherichia coli; 6.07% with Klebsiella pneumoniae; 3.59% in the assay on Candida albicans; -15.8% in the assay on Cryptococcus neoformans.

On to `CCCCN1CCN=C1S`, for which the Inhibition is 9.78% with Staphylococcus aureus; -11.78% in the assay with Acinetobacter baumannii; 10.98% in the assay on Escherichia coli; 14.43% in the assay on Klebsiella pneumoniae; -2.77% with Candida albicans; -2.57% in the assay on Cryptococcus neoformans.

On to `N#CC1C=Cc2c(ccc3ccccc23)N1C(=O)c1ccccc1` (configuration not stated), for which the Inhibition with Staphylococcus aureus was 29.76%; in the assay with Acinetobacter baumannii, -9.2%; in the assay on Escherichia coli, 7.35%; with Klebsiella pneumoniae it was 24.48%; with Candida albicans it was 11.9%; in the assay with Cryptococcus neoformans, 2.44%.

Regarding `CC(C)N(Cc1ccccc1)S(=O)(=O)c1nc(C(C)(C)C)n[nH]1`, the Inhibition in the assay on Staphylococcus aureus is 14.24%; with Acinetobacter baumannii, 7.66%; in the assay on Escherichia coli, 0.73%; in the assay on Klebsiella pneumoniae, 17.58%; in the assay with Candida albicans it was 0.76%; with Cryptococcus neoformans, -4.79%.

Values taken from ChEMBL document CHEMBL4296182, “CO-ADD screening of NIH NCI Diversity Set V”.
